Here are results for 53 compounds from PubChem BioAssay AID624256 (NMMLSC, 2012).

Out of some 360,000 compounds screened, about 3,700 (1%) were called active. Roughly 2% stayed inconclusive and do not appear here. The sample holds actives, similar compounds and a random draw of the others, so the mix is not that of the screen.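 How the source made its calls: active means normalized GFP-positive differentiation at or above the plate's own cutoff, the solvent-only control mean plus 3 SD; inconclusive means no clear call, values can overlap the other calls; inactive means the rest.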

This experiment can be described thus: HoxA9-arrested leukemia cell differentiation promoters – flow cytometry, MLPCN library, primary screen (AID 624256).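 On GFP+ MAC1+ double positive: cells exposed to compound for four days before flow analysis.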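 On normalized GFP-positive differentiation: cells exposed to compound for four days before flow analysis; 0% = DMSO wells and 100% = fulvestrant positive control at 5 µM.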 As to conditions: ER-HoxA9 myeloid progenitors, lysozyme-GFP differentiation, at 10 µM; GFP+ MAC1+ double positive: measured here: differentiation confirmed by MAC1 staining, stronger effect = higher value; normalized GFP-positive differentiation: stronger effect = higher value. For orientation: Flow cytometry measures light scatter and fluorescence of single cells or particles in a stream.
Consider `CCc1noc(C)c1C(=O)OCC(=O)c1ccc(NC(=O)CC(C)C)cc1`, for which the GFP+ MAC1+ double positive worked out at 1.1% and the outcome was inactive.

Consider `COc1ccccc1C(=O)OCC(=O)Nc1cccc(S(=O)(=O)NC2=NCCCCC2)c1`, for which the GFP+ MAC1+ double positive was 1.4% and the result was inactive.

Take `O=C(CN1C(=O)CSC1=O)N1CCCC(Nc2ccc(F)cc2)C1` (stereo unspecified): the GFP+ MAC1+ double positive came to 0.7% and the compound was called inactive.

As to `N#CC1=C(N)Oc2c(sc3ccccc23)C1c1ccco1` (stereo unspecified), the GFP+ MAC1+ double positive is 2.5% and the normalized GFP-positive differentiation was 197% (active).

On to `CC1CCCN(C(=O)Cn2c(=O)oc3cc(S(=O)(=O)N4CCCCC4C)ccc32)C1` (stereo unspecified), for which the GFP+ MAC1+ double positive worked out at 2.1% and the compound was called inactive.

For the compound `COc1cccc(/C=C2\Sc3ccc(C(=O)NCC4CCCO4)cc3N(C)C2=O)c1` (stereo unspecified), the GFP+ MAC1+ double positive came to 3.7% and the compound was classed as inactive.

Consider `Nc1nc2ncccn2c1-c1ccccc1`, for which the GFP+ MAC1+ double positive was 2.1% and the result was inactive.

Regarding `COc1cccc(-c2ccc3c(c2)N(Cc2ccccc2OC)C(=O)C(C)S3)c1` (stereo unspecified), the GFP+ MAC1+ double positive came out at 0.8% and the call was inactive.

For `COc1cc(OC)cc(C2=Cc3ccccc3C(CC(=O)c3ccco3)N2c2ccc(-c3cnc(OC)nc3)cc2)c1` (stereo unspecified), the GFP+ MAC1+ double positive worked out at 1% and the compound was called inactive.

`CC(C)(C)OC(=O)CNC(=O)c1[nH]cnc1C(=O)N[C@@H](Cc1ccccc1)C(=O)OCc1ccccc1`: the GFP+ MAC1+ double positive is 10% and the normalized GFP-positive differentiation is 21.4% (active).

As for `O=C(Nc1cccc2cccnc12)c1ccc2sc([C@H]3C[C@H](O)[C@@H](CO)O3)nc2c1`, the GFP+ MAC1+ double positive was found to be 0.8% and the compound was called inactive.

`CCOC(=O)[C@]12CCCC=C1N(Cc1ccc(Cl)cc1Cl)C(=O)[C@H](CC(=O)N1CCCCC1)C2`: the GFP+ MAC1+ double positive is 0.5% and the result was inactive.

Take `O=c1c(-c2ccc(Cl)cc2)[n+]([O-])c2ccccc2n1OCc1nc2ccccc2[nH]1`: the GFP+ MAC1+ double positive was 0.7% and the call was inactive.

With `CN(C(=O)COC(=O)c1ccc(Br)o1)c1c(N)n(Cc2ccccc2)c(=O)[nH]c1=O`, the GFP+ MAC1+ double positive was found to be 0.6% and the compound was classed as inactive.

For `Cc1ccc(C2=CSC3=NS(=O)(=O)CCN23)cc1C`, the GFP+ MAC1+ double positive came to 4.9% and the normalized GFP-positive differentiation is 25% (active).

In the case of `O=C(c1ccco1)N1CCN(C(=O)C2CC(c3ccc(Cl)c(Cl)c3)=NO2)CC1` (stereo unspecified), the GFP+ MAC1+ double positive was determined as 0.9% and the result was inactive.

Consider `CO/N=C/CC(=O)c1ccc(OC)cc1`, for which the GFP+ MAC1+ double positive amounted to 0.8% and the call was inactive.

Turning to `COC(=O)C1=CN(c2c(C)cc(C)cc2C)C(N)=C(C#N)C1c1cccc(F)c1` (stereo unspecified), the GFP+ MAC1+ double positive is 1.5% and the compound was called inactive.

`Cc1ccc2cccc([N+](=O)[O-])c2n1`: the GFP+ MAC1+ double positive turned out to be 0.8% and the call was inactive.

`C=CCOc1ccc(/C=C/C(=O)OCC(=O)NC(C)c2ccc(F)cc2)cc1` (stereo unspecified): the GFP+ MAC1+ double positive amounted to 0.7% and the result was inactive.

With `O=C(CN1CCOC1=O)N1CCCC(Nc2ccc(F)c(F)c2)C1` (stereo unspecified), the GFP+ MAC1+ double positive turned out to be 3.1% and the compound was called inactive.

For `C[C@H](NC(=O)[C@@H]1CCCN1C(=O)[C@@H]1CCCN1C(=O)c1ccccc1)c1ccccc1`, the GFP+ MAC1+ double positive came out at 0.7% and the result was inactive.

Take `CC1CCc2sc(C(=O)NCC(c3ccco3)N3CCCCC3)cc2C1` (stereo unspecified): the GFP+ MAC1+ double positive turned out to be 0.5% and the outcome was inactive.

In the case of `COC(=O)c1c(C)[nH]c(C(=O)/C=C/c2ccc(Cl)cc2)c1C`, the GFP+ MAC1+ double positive was 0.4% and the result was inactive.

As to `COc1ccc(Cn2c(=S)[nH]c3cc(C(=O)N4CCCCC4)ccc3c2=O)cc1`, the GFP+ MAC1+ double positive amounted to 0.2% and the result was inactive.

With `Cc1noc(C)c1C(=O)N1CCC1(C)C(=O)NS(=O)(=O)c1ccc(C#N)cc1` (stereo unspecified), the GFP+ MAC1+ double positive was determined as 1.2% and the outcome was inactive.

Consider `Cc1cccn2c(=O)c(/C=C3\SC(=S)N(CC(C)C)C3=O)c(NCCCOC(C)C)nc12`, for which the GFP+ MAC1+ double positive is 6% and the normalized GFP-positive differentiation is 235% (active).

For `COc1cccc(CNc2nc(NCc3cccs3)nc3ccsc23)c1`, the GFP+ MAC1+ double positive was 1.5% and the compound was called inactive.

Take `CCCc1cc(-c2n[nH]c(=S)n2Cc2ccccc2)cs1`: the GFP+ MAC1+ double positive turned out to be 5.8% and the outcome was inactive.

With `O=C(c1ccco1)N1CCN(C(=O)C2CC(c3ccc(F)cc3)=NO2)CC1` (stereo unspecified), the GFP+ MAC1+ double positive was found to be 12.6% and the normalized GFP-positive differentiation was 34.4% (active).

As for `COc1ccc(N(Cc2cc3ccc(C)cc3[nH]c2=O)S(=O)(=O)c2ccccc2)cc1`, the GFP+ MAC1+ double positive worked out at 9.4% and the normalized GFP-positive differentiation is 37.5% (active).

On to `CCN1C[C@@H]2[C@@H]3C(=O)N(Cc4ccccc4)C(=O)[C@@H]3[C@](C)(C1=O)N2C(=O)c1ccc(C(C)(C)C)cc1`, for which the GFP+ MAC1+ double positive amounted to 1.2% and the compound was called inactive.

`O=S1(=O)CC(N2CCN(CCO)CC2)CN1Cc1cn(Cc2cccc(Cl)c2)nn1` (stereo unspecified): the GFP+ MAC1+ double positive is 1.8% and the compound was called inactive.

As to `Cc1ccccc1S(=O)(=O)N1[C@@H](c2cccc(Cl)c2)C(C(=O)OC(C)(C)C)=CC[C@H]1c1ccc(Cl)cc1`, the GFP+ MAC1+ double positive was 0.4% and the outcome was inactive.

Take `COc1ccccc1N1CCN(S(=O)(=O)CCNC(=O)c2ccc(OC(C)C)cc2)CC1`: the GFP+ MAC1+ double positive was found to be 1% and the normalized GFP-positive differentiation is 44.1% (active).

Turning to `Cc1c(C(=O)OCC(=O)N(CCC#N)c2ccccc2)oc2c1ccc1ccccc12`, the GFP+ MAC1+ double positive turned out to be 5% and the normalized GFP-positive differentiation was 26.9% (active).

As for `O=C(COC(=O)Cn1cnc2ccccc2c1=O)NCc1ccccc1Cl`, the GFP+ MAC1+ double positive was found to be 0.9% and the outcome was inactive.

For `CCc1c(-c2ccc(F)cc2)ncn1Cc1cccc(-c2ccccc2)c1`, the GFP+ MAC1+ double positive worked out at 3.4% and the result was inactive.

For `O=S1(=O)CC(N2CCN(CCO)CC2)CN1C1CCCC1` (stereo unspecified), the GFP+ MAC1+ double positive is 1% and the call was inactive.

For `O[C@H]1CN(Cc2cccs2)[C@@H](c2ccc(Cl)cc2)C[C@@H]1n1cc(C2CC2)nn1`, the GFP+ MAC1+ double positive amounted to 1.3% and the normalized GFP-positive differentiation was 3.49% (inactive).

For the compound `Cn1c(CCC(=O)OCC(=O)NCc2ccccc2Cl)nc(=O)c2ccccc21`, the GFP+ MAC1+ double positive turned out to be 34.4% and the normalized GFP-positive differentiation is 369% (active).

On to `CCCCC[C@@H]1C=C(C(=O)OCC)[C@H](c2ccccc2)N1S(=O)(=O)c1ccc(C)cc1`, for which the GFP+ MAC1+ double positive is 0.5% and the compound was called inactive.

For the compound `Cc1ccc2nc(-c3ccccc3)c(CC3CCCCC3)n2c1`, the GFP+ MAC1+ double positive turned out to be 0.3% and the result was inactive.

As for `O=C(NC(c1ccc(-c2ccccc2)cc1)c1cnccn1)C1CCN(CCOc2ccc(Cl)cc2Cl)CC1` (stereo unspecified), the GFP+ MAC1+ double positive is 1.7% and the outcome was inactive.

`COc1ccc(C(=O)C(OP(=O)(OC)OC)c2ccccc2OC)cc1` (stereo unspecified): the GFP+ MAC1+ double positive stood at 2% and the call was inactive.

As to `CCCCCn1nnnc1-c1nc2cc3ccccc3cc2[nH]c1=O`, the GFP+ MAC1+ double positive turned out to be 1.8% and the outcome was inactive.

Turning to `CC(CNC(=O)c1ccc(Br)o1)NC(=O)c1ccc(Br)o1` (stereo unspecified), the GFP+ MAC1+ double positive was 4.1% and the call was inactive.

In the case of `NNC(=O)c1oc2nc(-c3ccccc3)cc(-c3ccco3)c2c1N`, the GFP+ MAC1+ double positive is 1% and the normalized GFP-positive differentiation was 38.1% (active).

For the compound `FC(F)(F)c1cccc(-c2nc3ccccc3n2C(c2ccccc2)c2nc3ccccc3[nH]2)c1` (stereo unspecified), the GFP+ MAC1+ double positive turned out to be 3.2% and the result was inactive.

Regarding `Cc1ccc(Cn2cc(CN3CC(N4CCN(C)CC4)CS3(=O)=O)nn2)cc1` (stereo unspecified), the GFP+ MAC1+ double positive was found to be 1% and the outcome was inactive.

Regarding `CC(C(=O)O)N1C(=O)c2cccc3cccc1c23` (stereo unspecified), the GFP+ MAC1+ double positive was 1.4% and the call was inactive.

Consider `CC1CCCCC1NC(=O)COC(=O)Cc1ccc(Cl)cc1` (stereo unspecified), for which the GFP+ MAC1+ double positive turned out to be 1.4% and the outcome was inactive.

Consider `Cc1cccc(C)c1NC(=O)COC(=O)c1ccccc1O`, for which the GFP+ MAC1+ double positive is 0.5% and the call was inactive.
